Test [1] is described as follows: APR_HepG2_NuclearSize_72hr: Apredica 72-hour HepG2 Assay for Nuclear Size (AID 2282925). Particulars: high-content imaging, actives raise or lower the signal. The gist of the method: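 Compounds (0.39–200 uM, final DMSO 0.5%) were applied to HepG2 for 72 hr. Cells were then formaldehyde-fixed, permeabilized and labelled with Hoechst 33342. Nuclear diameter was quantified from six images per well.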

Test [2] in a line: ATG_CRE_CIS: Attagene CIS-FACTORIAL HepG2 Assay for human cAMP Responsive Element (CRE) binding protein 3 (AID 2282926). Particulars: HepG2 CRE cis-reporter, Attagene multiplexed mRNA; actives raise or lower the signal. The gist of the method:
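Capillary electrophoresis of 6-FAM-labelled, HpaI-digested PCR products quantified reporter transcripts. These came from HepG2 transiently transfected with cis-element reporters and exposed to test chemicals for 24 hours, with DMSO defining baseline activity.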

The target in test [3] is CCAAT/enhancer-binding protein beta (Homo sapiens) (UniProt P17676). Kind of test: ATG_C_EBP_CIS: Attagene CIS-FACTORIAL HepG2 Assay for human CCAAT/Enhancer Binding Protein (C/EBP) beta (AID 2282927). Particulars: HepG2 Attagene cis-factorial transcription factor reporter; actives raise or lower the signal. Put shortly: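 Chemical-treated HepG2 cells (24 h) bearing cis-regulated reporter constructs were processed for total RNA, then reverse transcription, PCR amplification, fluorescent primer extension and fragment analysis; gain- and loss-of-signal were fitted against DMSO.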
CCAAT/enhancer-binding protein beta (Homo sapiens), sequence (P17676 whole entry, looked up, the tested form may be a part): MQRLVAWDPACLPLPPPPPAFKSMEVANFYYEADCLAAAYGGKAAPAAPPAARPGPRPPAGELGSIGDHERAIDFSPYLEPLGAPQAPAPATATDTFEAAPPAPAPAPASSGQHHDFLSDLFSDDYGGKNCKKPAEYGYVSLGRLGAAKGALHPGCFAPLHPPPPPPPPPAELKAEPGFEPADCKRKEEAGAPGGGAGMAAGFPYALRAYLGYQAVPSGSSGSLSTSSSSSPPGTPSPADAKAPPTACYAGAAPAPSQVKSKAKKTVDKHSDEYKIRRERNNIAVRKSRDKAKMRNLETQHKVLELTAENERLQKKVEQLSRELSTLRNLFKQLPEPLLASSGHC

The nature of test [4]: ATG_CMV_CIS: Attagene CIS-FACTORIAL HepG2 Assay for human CMV (Internal Marker) (AID 2282928).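 Also: endpoint acts as a background internal control marker rather than a target.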 Particulars: HepG2 CMV promoter reporter, transcription factor profiling; actives raise or lower the signal. The gist of the method: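 Readout: fluorescent reporter cDNA fragments separated by capillary electrophoresis after RT-PCR and HpaI cut. Cells: HepG2 carrying transfected cis-promoter reporter constructs, dosed 24 h. Endpoint serves as background internal-marker control, fit bidirectionally versus DMSO.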

The nature of test [5]: ATG_DR4_LXR_CIS: Attagene CIS-FACTORIAL HepG2 Assay for human Liver X Receptor (LXR), DR4 submotif (AID 2282929). Particulars: HepG2 Attagene DR4 cis-reporter, mRNA transcription; actives raise or lower the signal. The gist of the method:
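HepG2, transient MRTU transfection, cis-element (DR4) promoter; 24 h compound exposure; total RNA → oligo(dT) RT → PCR → 6-FAM primer extension → HpaI cut → CE. Gain/loss vs DMSO, bidirectional fit.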

Test [6] has as its target Aryl hydrocarbon receptor (Homo sapiens) (UniProt P35869). Kind of test: ATG_Ahr_CIS: Attagene CIS-FACTORIAL HepG2 Assay for human Aryl Hydrocarbon Receptor (Ahr) (AID 2282930). Particulars: HepG2 AhR cis-factorial reporter transcription; actives raise or lower the signal. The gist of the method: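 Following 24 h of chemical dosing, transfected HepG2 liver cells with cis-driven reporter units were lysed for RNA; reporter mRNA was quantified via RT-PCR and capillary electrophoresis, and responses fitted bidirectionally from DMSO.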

Test [7] is described as follows: ATG_AP_1_CIS: Attagene CIS-FACTORIAL HepG2 Assay for human Activator Protein 1 (AP-1) (AID 2282931). Particulars: HepG2 Attagene cis-factorial AP-1 reporter mRNA; actives raise or lower the signal. The gist of the method:
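Transient MRTU transfection of HepG2 → 24 h chemical treatment → RNA isolation, RT-PCR, 6-FAM labelling, HpaI digest → capillary electrophoresis. Fit: bidirectional, DMSO negative control.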

Test [8] in a line: ATG_AP_2_CIS: Attagene CIS-FACTORIAL HepG2 Assay for human Activator Protein 2 (AP-2) (AID 2282932). Particulars: HepG2 AP-2 cis-reporter, Attagene transcription factor profiling; actives raise or lower the signal. The gist of the method:
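Assay in transfected HepG2 with promoter-regulated reporters, 24 h incubation after dosing. Signal is reporter mRNA fluorescence (RT-PCR, capillary electrophoresis), analysed for both increases and decreases relative to DMSO controls.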

The nature of test [9]: ATG_BRE_CIS: Attagene CIS-FACTORIAL HepG2 Assay for human Bone Morphogenetic Protein (BMP) Response Element (BRE) (AID 2282933). Particulars: HepG2 BMP response element reporter, Attagene transcription factor profiling; actives raise or lower the signal. The gist of the method: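 Endogenous transcription factor activity read in transiently transfected HepG2 cells after 24 h chemical exposure. Bidirectional curve fitting against DMSO; readout is reporter transcript level by RT-PCR with capillary electrophoresis of labelled products.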

The target of test [10] is Retinoic acid receptor alpha (Homo sapiens) (UniProt P10276). Nature of the test: ATG_DR5_RAR_CIS: Attagene CIS-FACTORIAL HepG2 Assay for human Retinoic Acid Receptor Alpha (RARE), DR5 submotif (AID 2282934).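 As to AC50: reporter responds to endogenous RAR alpha beta and gamma in HepG2 not RARA alone.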 Particulars: HepG2 Attagene cis-factorial RARE DR5 reporter, mRNA; actives raise or lower the signal. Put shortly:
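Transfected HepG2 reporter cells are exposed to chemicals for 24 h. Then RNA is extracted and the DR5 element reporter transcript is measured by RT-PCR and capillary electrophoresis, with bidirectional curve fitting relative to DMSO.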

The target in test [11] is Transcription factor E2F1 (Homo sapiens) (UniProt Q01094). Nature of the test: ATG_E2F_CIS: Attagene CIS-FACTORIAL HepG2 Assay for human E2F Transcription Factor 1 (AID 2282935). Particulars: HepG2 Attagene cis-reporter, E2F reporter RNA transcripts; actives raise or lower the signal. The gist of the method: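 In this cis-factorial format, endogenous factor activity drives transfected reporters in HepG2; transcripts collected at 24 h are quantified by fluorescence after RT-PCR and capillary separation.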
Transcription factor E2F1 (Homo sapiens), sequence (Q01094 whole entry, looked up): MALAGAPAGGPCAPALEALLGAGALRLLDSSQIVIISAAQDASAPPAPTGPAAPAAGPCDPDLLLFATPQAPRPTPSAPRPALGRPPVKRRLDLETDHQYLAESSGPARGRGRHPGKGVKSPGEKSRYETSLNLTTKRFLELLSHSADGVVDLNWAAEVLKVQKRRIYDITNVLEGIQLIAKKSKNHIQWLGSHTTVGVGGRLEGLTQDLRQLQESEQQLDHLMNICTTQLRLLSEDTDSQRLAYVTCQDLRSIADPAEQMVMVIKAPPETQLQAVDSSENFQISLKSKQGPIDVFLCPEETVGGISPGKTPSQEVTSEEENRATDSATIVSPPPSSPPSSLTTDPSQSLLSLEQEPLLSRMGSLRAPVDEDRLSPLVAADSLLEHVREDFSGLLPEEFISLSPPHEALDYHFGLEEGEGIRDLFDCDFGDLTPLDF

The nature of test [12]: ATG_E_Box_CIS: Attagene CIS-FACTORIAL HepG2 Assay for human Enhancer Box (E-box) (AID 2282936). Particulars: HepG2 E-box cis-reporter transcription, actives raise or lower the signal. Put shortly:
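Measured 24 h post-dosing in HepG2 cells transfected with multiple cis-regulated reporter units, signal being reporter mRNA induction detected by fluorescent RT-PCR with capillary electrophoresis; gain or loss fitted against DMSO.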

Test [13] in a line: ATG_M_61_CIS: Attagene CIS-FACTORIAL HepG2 Assay for M61 Transcription Factor (Internal Marker) (AID 2282937). Particulars: HepG2 Attagene CIS-FACTORIAL M61 internal marker reporter; actives raise or lower the signal. The gist of the method:
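Human liver HepG2, transient MRTU transfection (cis promoter elements), 24 h compound. Total RNA → oligo(dT) RT → PCR → FAM label → HpaI → CE. Internal background marker; bidirectional fitting, DMSO = baseline.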

A short description of test [14]: ATG_EGR_CIS: Attagene CIS-FACTORIAL HepG2 Assay for human Early Growth Response 1 (EGR1) (AID 2282938). Particulars: HepG2 Attagene CIS-FACTORIAL EGR reporter mRNA; actives raise or lower the signal. The gist of the method: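 Transient transfection of human HepG2 with multiple cis-regulated reporter units, chemical exposure 24 h, total RNA isolated. Reverse transcription, PCR, fluorescent labelling and capillary electrophoresis quantify reporter transcripts; activity fitted bidirectionally against DMSO.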

Test [15] in a line: ATG_M_19_CIS: Attagene CIS-FACTORIAL HepG2 Assay for M19 Transcription Factor (Internal Marker) (AID 2282939). Particulars: HepG2 Attagene CIS-FACTORIAL M19 internal marker reporter; actives raise or lower the signal. Put shortly:
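Internal marker readout, fitted in both directions against DMSO, from HepG2 cells carrying transfected cis-element reporter constructs; RT-PCR and capillary electrophoresis of reporter mRNA after 24 h exposure.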

Test [16] in a line: ATG_ERE_CIS: Attagene CIS-FACTORIAL HepG2 Assay for Estrogen Response Element (ERE) (AID 2282940). Particulars: HepG2 ERE cis-reporter, Attagene RNA transcript; actives raise or lower the signal. Put shortly:
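After 24 h compound treatment, RNA from transfected HepG2 cells was reverse-transcribed, reporter cDNA PCR-amplified, FAM-labelled, HpaI-cut and resolved by capillary electrophoresis. ERE-driven cis reporter transcripts reflect endogenous factors; gain or loss scored against DMSO.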

Test [17] can be described thus: ATG_Ets_CIS: Attagene CIS-FACTORIAL HepG2 Assay for human Erythroblast Transformation Specific (ETS) (AID 2282941). Particulars: HepG2 ETS cis-reporter transcription, actives raise or lower the signal. The gist of the method:
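RT-PCR/capillary electrophoresis fluorescence read-out of reporter mRNA; HepG2 transient multi-reporter transfection; 24 h compound exposure; gain or loss of signal fitted bidirectionally relative to DMSO.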

The target in test [18] is Hepatocyte nuclear factor 3-beta (Homo sapiens) (UniProt Q9Y261). Kind of test: ATG_FoxA2_CIS: Attagene CIS-FACTORIAL HepG2 Assay for human Forkhead box A2 (FOXA2) (AID 2282942). Particulars: HepG2 cis-reporter transcription factor activity, 24 h; actives raise or lower the signal. Put shortly: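 Transient MRTU transfection of HepG2 liver cells; 24 h treatment; total RNA → oligo(dT) RT → PCR → FAM primer extension → HpaI cut → CE. Bidirectional fit vs DMSO.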
Hepatocyte nuclear factor 3-beta (Homo sapiens), sequence (Q9Y261 whole entry, looked up): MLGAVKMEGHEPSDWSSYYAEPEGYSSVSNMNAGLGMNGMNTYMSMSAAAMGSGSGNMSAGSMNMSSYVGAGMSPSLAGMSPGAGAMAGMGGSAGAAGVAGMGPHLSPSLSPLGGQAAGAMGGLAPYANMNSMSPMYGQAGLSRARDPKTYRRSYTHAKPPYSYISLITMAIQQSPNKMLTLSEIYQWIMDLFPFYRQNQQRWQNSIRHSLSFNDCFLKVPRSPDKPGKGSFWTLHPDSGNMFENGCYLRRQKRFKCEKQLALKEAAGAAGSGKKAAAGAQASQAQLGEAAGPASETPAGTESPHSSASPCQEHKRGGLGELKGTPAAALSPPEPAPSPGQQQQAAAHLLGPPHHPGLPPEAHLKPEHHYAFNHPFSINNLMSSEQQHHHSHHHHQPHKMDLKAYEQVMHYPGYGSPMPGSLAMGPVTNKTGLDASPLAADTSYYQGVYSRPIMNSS

Test [19] is described as follows: ATG_GATA_CIS: Attagene CIS-FACTORIAL HepG2 Assay for human GATA Binding Protein (AID 2282944). Particulars: HepG2 GATA cis-element reporter, Attagene multiplex mRNA; actives raise or lower the signal. The gist of the method: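 Reporter transcripts from a GATA cis-regulated unit, among multiplexed reporters in transfected HepG2 cells, were measured by RT-PCR with capillary electrophoresis after 24 h dosing. Induction or loss scored relative to DMSO.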

Test [20] can be described thus: ATG_FoxO_CIS: Attagene CIS-FACTORIAL HepG2 Assay for human Forkhead box O (FoxO) (AID 2282943). Particulars: HepG2 Attagene cis-reporter, FoxO element, mRNA; actives raise or lower the signal. The gist of the method: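 24 h chemical exposure, HepG2 with transient cis-MRTU transfection. RNA extraction, oligo(dT) RT, reporter-specific PCR, primer-extension labelling, HpaI digestion, CE fragment analysis; bidirectional fit, DMSO baseline.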

“And” between values parts separate entries of the source, which are not always exact repeats. Equal values may be shown once. Some compounds were tested as several samples or in several runs, with calls that do not always agree. The source made the active and inactive calls. The calls were made as follows: active = hit-call score of the fitted dose curve at least 0.9, where 1 is the maximum; inactive = score below 0.9.

Retinoic acid receptor alpha (Homo sapiens), sequence (P10276 whole entry, looked up): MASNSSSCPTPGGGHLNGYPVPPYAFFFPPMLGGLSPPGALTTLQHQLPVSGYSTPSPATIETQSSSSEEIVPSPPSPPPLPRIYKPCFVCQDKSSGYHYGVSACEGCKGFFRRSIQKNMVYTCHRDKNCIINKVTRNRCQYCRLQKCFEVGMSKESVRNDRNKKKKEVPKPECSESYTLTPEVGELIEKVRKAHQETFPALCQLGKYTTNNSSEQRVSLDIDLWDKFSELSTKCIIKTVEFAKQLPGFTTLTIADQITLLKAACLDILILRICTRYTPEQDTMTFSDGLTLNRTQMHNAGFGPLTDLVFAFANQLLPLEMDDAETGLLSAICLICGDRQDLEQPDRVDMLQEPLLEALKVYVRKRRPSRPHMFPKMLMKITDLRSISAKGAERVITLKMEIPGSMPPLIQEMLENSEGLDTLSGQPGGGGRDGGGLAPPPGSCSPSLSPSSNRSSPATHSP
Aryl hydrocarbon receptor (Homo sapiens), sequence (P35869 whole entry, looked up): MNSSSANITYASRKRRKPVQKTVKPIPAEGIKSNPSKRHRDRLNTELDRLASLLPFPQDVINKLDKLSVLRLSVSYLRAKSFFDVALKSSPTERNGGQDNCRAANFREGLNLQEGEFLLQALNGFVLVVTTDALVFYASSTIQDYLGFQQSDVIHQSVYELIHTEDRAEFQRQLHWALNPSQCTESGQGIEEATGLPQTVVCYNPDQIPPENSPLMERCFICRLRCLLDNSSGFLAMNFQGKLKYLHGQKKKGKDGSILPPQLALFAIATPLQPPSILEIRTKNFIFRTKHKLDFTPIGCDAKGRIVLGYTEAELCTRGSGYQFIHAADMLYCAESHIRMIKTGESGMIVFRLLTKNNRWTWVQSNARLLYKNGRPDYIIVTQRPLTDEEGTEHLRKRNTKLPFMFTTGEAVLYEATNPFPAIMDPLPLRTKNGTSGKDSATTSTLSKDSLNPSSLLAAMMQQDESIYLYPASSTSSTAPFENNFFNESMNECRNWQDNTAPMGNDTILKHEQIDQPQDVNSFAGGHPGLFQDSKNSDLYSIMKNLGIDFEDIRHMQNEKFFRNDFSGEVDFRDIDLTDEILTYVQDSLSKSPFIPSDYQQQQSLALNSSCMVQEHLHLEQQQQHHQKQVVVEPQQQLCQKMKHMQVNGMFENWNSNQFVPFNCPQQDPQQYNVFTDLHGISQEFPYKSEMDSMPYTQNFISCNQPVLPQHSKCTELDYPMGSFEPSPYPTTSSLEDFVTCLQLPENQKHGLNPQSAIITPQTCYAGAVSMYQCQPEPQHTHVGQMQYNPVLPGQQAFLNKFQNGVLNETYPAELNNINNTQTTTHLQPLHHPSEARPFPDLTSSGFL

`O=C(Nc1ccccc1)Nc1ccnc(Cl)c1`: the call in test [1], in test [5], in test [6], in [8], in [11] and in [12] was inactive. The outcome in test [13], in [15], in test [16], in test [17], in [18] and in test [19] was inactive. The AC50 was 22.5 µM (active) in test [2]; 50 µM (active) in [3]; 26.5 µM (active) in test [4]; 16.3 µM (active) in test [7]; 27.8 µM (active) in test [9]; 88.1 µM (active) in [10]. For the same compound, in test [14], the AC50 is 50 µM (active).
In the case of `CCCCOC(=O)c1ccccc1C(=O)OCCCC`, the result in test [1], in test [2], in test [3], in [4], in test [5] and in test [6] was inactive. The outcome in test [8], in [9], in test [10], in [11], in test [12] and in test [13] was inactive. For the same compound, the result in test [14], in test [15], in [17], in test [18] and in test [19] was inactive. For the same compound, the concentration at half-maximal activity (AC50) in test [5] is 177 µM (active); in test [14], 34.1 µM (active); in test [16], 50 µM (active) [middle of 5 runs].
Turning to `Oc1ccccc1-c1ccccc1`, the outcome in test [1], in [2], in [3], in [4], in [6] and in test [8] was inactive. Further, the outcome in [11], in [12], in test [13], in test [14], in test [15] and in test [16] was inactive. In addition, the compound was called inactive in [17], in test [18], in test [20] and in test [19]. Besides, the AC50 in [2] was 148 µM (active); in test [4] it was 56.6 µM (active); in [5], 80.3 µM (active) and 64 µM (active); in test [6] it was 40.5 µM (active); in [9], 71.7 µM (active) and 150 µM (active); in test [14] it was 62.4 µM (active). Further, the AC50 in test [16] was 13.1 µM (active).
Consider `CNC(=S)S`, for which the result in [1], in [2], in test [3], in test [4], in test [5] and in test [6] was inactive. In addition, the compound was called inactive in [7], in test [8], in test [9], in test [11], in test [12] and in [13]. Further, the result in test [14], in [15], in [16], in test [17], in [18] and in [19] was inactive. For the same compound, the AC50 in test [4] was 50 µM (active); in [6], 33.2 µM (active); in test [7], 50 µM (active); in [9], 65.9 µM (active); in test [14], 50 µM (active).

What is called AC50 is the concentration giving half of the maximal activity seen.

The record behind these values is PubChem BioAssay (EPA / NIEHS).
